Potency, activation and activity change, negative = inhibition data for 18 compounds are collected here from PubChem BioAssay (NCATS).

Values joined by “and” are separate entries in the source; they are usually repeats but may differ in a detail not shown here. Equal entries are not always repeated. Inconclusive results are not listed. A call without a number means that no potency is given here. Values without a mark were called inactive. Active and inactive are the calls of the source. Calls follow the shape of the dose curve; as a rule, active = well fitted curve in the direction sought with a large enough effect; inconclusive = small, poorly fitted or top-dose-only effect, or another doubt; inactive = no such curve, though single readings can be large; an effect the other way counts as inactive or inconclusive.
Potency is read from the fitted curve at half-maximal effect.

The target in one assay is Rap guanine nucleotide exchange factor 4 (Homo sapiens) (UniProt Q8WZA2). The experiment in a line: Confirmatory qHTS for agonist of cAMP-regulated guanine nucleotide exchange factor 4 (EPAC2) (AID 1645884).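 Also: nucleotide exchange releases bodipy-GDP from Rap1 and this lowers its fluorescence; nearly all actives have a fitted effect of over 65% in size.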 The note with it: EPAC2 GEF activity, Rap1B-BODIPY-GDP fluorescence; series mostly up to 154 µM. For orientation: qHTS replaces the single test concentration by a dilution series.
Rap guanine nucleotide exchange factor 4 (Homo sapiens), sequence (Q8WZA2 whole entry, looked up): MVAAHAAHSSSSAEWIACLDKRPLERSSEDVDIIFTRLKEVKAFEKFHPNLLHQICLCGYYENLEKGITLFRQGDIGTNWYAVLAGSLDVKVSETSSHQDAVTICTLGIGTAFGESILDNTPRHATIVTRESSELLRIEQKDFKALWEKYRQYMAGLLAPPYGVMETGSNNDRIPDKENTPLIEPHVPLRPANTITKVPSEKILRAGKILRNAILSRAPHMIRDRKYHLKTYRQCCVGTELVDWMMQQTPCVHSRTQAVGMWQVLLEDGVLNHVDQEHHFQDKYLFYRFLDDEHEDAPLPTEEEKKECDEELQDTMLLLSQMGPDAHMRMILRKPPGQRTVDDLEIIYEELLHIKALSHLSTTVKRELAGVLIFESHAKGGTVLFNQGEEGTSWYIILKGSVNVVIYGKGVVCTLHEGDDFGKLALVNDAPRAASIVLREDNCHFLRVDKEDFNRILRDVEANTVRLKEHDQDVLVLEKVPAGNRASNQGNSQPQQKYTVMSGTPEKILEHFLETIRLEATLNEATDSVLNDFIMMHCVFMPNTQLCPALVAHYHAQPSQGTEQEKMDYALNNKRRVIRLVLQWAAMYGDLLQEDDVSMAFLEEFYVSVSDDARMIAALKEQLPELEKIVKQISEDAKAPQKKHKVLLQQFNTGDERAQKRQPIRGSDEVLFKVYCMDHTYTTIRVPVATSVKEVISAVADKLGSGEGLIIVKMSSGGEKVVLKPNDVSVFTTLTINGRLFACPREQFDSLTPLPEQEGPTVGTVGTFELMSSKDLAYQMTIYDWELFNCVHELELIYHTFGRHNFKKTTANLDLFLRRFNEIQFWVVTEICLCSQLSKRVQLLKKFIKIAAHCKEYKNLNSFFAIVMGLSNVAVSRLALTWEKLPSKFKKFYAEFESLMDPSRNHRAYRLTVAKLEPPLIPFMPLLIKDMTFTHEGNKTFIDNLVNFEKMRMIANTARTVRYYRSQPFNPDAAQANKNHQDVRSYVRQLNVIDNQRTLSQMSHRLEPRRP
With `O=C1O/C(=C/Br)CCC1c1cccc2ccccc12` (centres undefined), the Potency entry is “inactive”. As for `Nc1cc(-c2ccncc2)c[nH]c1=O`, the Potency entry was “inactive”.

For `C#CCN1C(C)=C(C(=O)OC)C(c2cccc([N+](=O)[O-])c2)C(C(=O)OCC)=C1C` (centres undefined), the Potency entry is “inactive”.

Turning to `N#C/C(=C\c1ccc(O)c(O)c1)C(=O)c1ccc(O)c(O)c1`, the activation is 1.63% [at 17.1 µM, percent relative to cAMP agonist control]. In the case of `O=C(O)c1cc([N+](=O)[O-])ccc1NCCCc1ccccc1`, the Potency result is “inactive”.

`Brc1c(Br)c(Br)c2n[nH]nc2c1Br`: the Potency result was “inactive”. On the same count and under the same terms, the result for `Oc1cc2c(cc1O)CN(C(=S)NCCc1ccc(Cl)cc1)CCC2` reads “inactive”; that for `N#C/C(=C\c1ccc(O)c(O)c1)C(=O)NCCCc1ccccc1`, “inactive”; that for `CC(=O)[C@]1(O)Cc2c(O)c3c(c(O)c2[C@@H](O[C@H]2C[C@H](N)[C@H](O)[C@H](C)O2)C1)C(=O)c1c(O)cccc1C3=O`, 79.3 µM (active). In the case of `O=C1NC(=O)/C(=C/c2ccc(-c3ccc(F)cc3O)o2)S1`, the Potency result is “inactive”. In the case of `CCOC(=O)C1=C(C)NC(C)=C(C(=O)OCC)C1c1c(F)c(F)c(F)c(F)c1F`, the Potency result was “inactive”.

As for `O=C(O)c1ccccc1Nc1cccc(C(F)(F)F)c1`, the Potency result was “inactive”. In the case of `c1ccc(CCNc2nc(-c3ccccc3)cs2)cc1`, the Potency entry is “inactive”. Same read-out and setting: to `O=C1C(SCCO)=C(SCCO)C(=O)c2ccccc21` belongs “inactive”. `Cc1ccc(O)c(N=Nc2ccccc2)n1`: the Potency entry was “inactive”. Regarding `CC1(C)[C@@H](O)CC[C@]2(C)[C@H]3C(=O)C=C4[C@@H]5C[C@@](C)(C(=O)O)CC[C@]5(C)CC[C@@]4(C)[C@]3(C)CC[C@@H]12`, the Potency entry is “inactive”.

Another assay has the same target. The experiment in a line: Confirmatory qHTS for antagonist of cAMP-regulated guanine nucleotide exchange factor 4 (EPAC2) (AID 1645885). Also: nearly all actives have a fitted effect of over 25% in size. The note with it: EPAC2 Rap1B-BODIPY-GDP exchange fluorescence, biochemical; series mostly up to 114 µM.
For the compound `O=C1O/C(=C/Br)CCC1c1cccc2ccccc12` (centres undefined), the Potency was 49.4 µM (active).

With `Nc1cc(-c2ccncc2)c[nH]c1=O`, the Potency result is “inactive”.

For the compound `C#CCN1C(C)=C(C(=O)OC)C(c2cccc([N+](=O)[O-])c2)C(C(=O)OCC)=C1C` (centres undefined), the Potency was 6.98 µM (active). Regarding `Cn1cc(C2=C(c3ccc(Cl)cc3Cl)C(=O)NC2=O)c2ccccc21`, the activity change, negative = inhibition was 2.07% [at 12.7 µM]. For `N#C/C(=C\c1ccc(O)c(O)c1)C(=O)c1ccc(O)c(O)c1`, the activity change, negative = inhibition is 16.6% [at 12.7 µM]. Turning to `Brc1c(Br)c(Br)c2n[nH]nc2c1Br`, the Potency was 15.6 µM (active). Still for that read-out and setting: to `COC(=O)[C@H]1[C@H]2C[C@@H]3c4[nH]c5cc(OC)ccc5c4CCN3C[C@H]2C[C@@H](OC(=O)/C=C/c2cc(OC)c(OC)c(OC)c2)[C@@H]1OC` belongs “inactive”; to `CC(=O)[C@]1(O)Cc2c(O)c3c(c(O)c2[C@@H](O[C@H]2C[C@H](N)[C@H](O)[C@H](C)O2)C1)C(=O)c1c(O)cccc1C3=O`, “inactive”; to `O=C1NC(=O)/C(=C/c2ccc(-c3ccc(F)cc3O)o2)S1`, 9.87 µM (active). Same read-out and setting: the result for `CCOC(=O)C1=C(C)NC(C)=C(C(=O)OCC)C1c1c(F)c(F)c(F)c(F)c1F` reads 44.1 µM (active). On the same count and under the same terms, the result for `c1ccc(CCNc2nc(-c3ccccc3)cs2)cc1` reads “inactive”; that for `O=C1C(SCCO)=C(SCCO)C(=O)c2ccccc21`, “inactive”; that for `CC1(C)[C@@H](O)CC[C@]2(C)[C@H]3C(=O)C=C4[C@@H]5C[C@@](C)(C(=O)O)CC[C@]5(C)CC[C@@]4(C)[C@]3(C)CC[C@@H]12`, 3.93 µM (active) and 2.48 µM (active).
